High-throughput results deposited in PubChem by several laboratories.
PHOSPHO1 block = inhibitors of human PHOSPHO1 phosphatase; recombinant PHOSPHO1, absorbance phosphatase assay; inhibition, % at 13.3 µM; 290,000 compounds, 1.1% hits; AID 1565; in the data active means inhibition above about 60%
HDAC3 inh = inhibitors of human histone deacetylase 3. 320,000 compounds, 0.15% hits. recombinant HDAC3, fluorogenic peptide/trypsin coupled, fluorescence. inhibition, % at 8.3 µM. AID 2718; in the data active means inhibition above about 26%, passing the limit was not always enough
CHT allo act = human CHT allosteric activation | Q9GZV3 | CHT-expressing cells, membrane potential dye, choline EC20; hits give high values; LV-AA mutant CHT in HEK293 cells | B-score at 10 µM | 310,000 compounds, 0.49% hits | AID 488977;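 active means initial fluorescence not abnormally high and integrated response B-score, plate-corrected, over 3 SD above library mean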
Target sequence (Q9GZV3 whole entry, looked up): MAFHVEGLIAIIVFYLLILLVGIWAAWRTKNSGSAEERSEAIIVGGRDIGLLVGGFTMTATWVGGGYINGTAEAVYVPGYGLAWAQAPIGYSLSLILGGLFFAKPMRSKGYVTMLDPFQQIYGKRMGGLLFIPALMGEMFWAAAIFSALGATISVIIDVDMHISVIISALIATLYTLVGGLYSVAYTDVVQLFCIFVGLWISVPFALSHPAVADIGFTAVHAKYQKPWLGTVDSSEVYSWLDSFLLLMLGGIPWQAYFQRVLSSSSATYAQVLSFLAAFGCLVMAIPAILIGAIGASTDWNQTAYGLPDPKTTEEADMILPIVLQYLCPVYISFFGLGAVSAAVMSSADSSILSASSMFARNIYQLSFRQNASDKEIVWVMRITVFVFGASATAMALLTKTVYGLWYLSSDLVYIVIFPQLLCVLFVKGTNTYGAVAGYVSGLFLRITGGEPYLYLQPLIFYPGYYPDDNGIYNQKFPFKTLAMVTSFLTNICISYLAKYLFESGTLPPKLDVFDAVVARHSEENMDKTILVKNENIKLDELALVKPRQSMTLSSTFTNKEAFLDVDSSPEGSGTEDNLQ
ANO1 activ = activates or potentiates the mouse TMEM16A chloride channel; Q8BHY3; HEK293 TMEM16A/YFP-H148Q/I152L, iodide quench fluorescence; hits give low values; B-score at 10 µM; 340,000 compounds, 0.3% hits;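 active means fluorescence-ratio B-score plate-corrected deviation score at least 3 library SD below zero, with starting fluorescence score within 5 deviations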;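 further: channel opened by trigger with iodide after compound preincubation; score built on the fluorescence ratio of max minus min over baseline; more negative score means more quench and so TMEM16A activation or potentiation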
TMEM16A inh = inhibitors of mouse TMEM16A calcium-activated chloride channel | 310,000 compounds, 1.2% hits | AID 588511 | Q8BHY3 | HEK293 TMEM16A/YFP iodide influx fluorescence, ionomycin | normalized B-score (activity score, 25-100; higher = stronger inhibition) at 10 µM;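 active means ratio plate-corrected score three or more library SD toward inhibition, starting fluorescence score within five deviations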;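 further: score derived from kinetic fluorescence span divided by baseline fluorescence per well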
CHT block = inhibits the human high affinity choline transporter. CHT-expressing cells, membrane potential dye, choline response; hits give low values. 310,000 compounds, 0.86% hits. B-score at 10 µM. AID 488975;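 active means B-score over 3 SD under the library average, and starting fluorescence ratio not unusually high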;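 further: choline stimulus applied at its EC90 after an EC20 pre-addition; B-score computed on integrated fluorescence ratio after choline addition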
CHT activ conf = human CHT activation, confirmatory screen. shares compounds with CHT allo act. CHT-expressing cells, membrane potential dye fluorescence (FDSS); % of choline EC20–EC90 response window; HEK293 expressing CHT LV-AA mutant; choline added at its EC20. activation, % at 10 µM. 2,500 compounds, 91% hits;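 active means primary screen active, with duplicate mean activation above negative control mean plus 3 SD, cut at about 11% in these data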
HEK293 MP dye = activity in parental HEK293 cells lacking CHT | shares compounds with CHT allo act | 2,500 compounds, 62% hits | membrane potential dye fluorescence (FDSS); measured after EC20 choline addition | ratio readout change at 10 µM, hits read low | AID 623908;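 active means duplicate-averaged ratio beyond 3 SD from buffer wells, up or down, though filed actives are nearly all decreases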
The depositor's hits bear a star; i = inactive; x = no result shown. Shown are actives, neighbours in structure and some others; about 3.2% of the full set was active somewhere.

SMILES | PHOSPHO1 block | HDAC3 inh | CHT allo act | ANO1 activ | TMEM16A inh | CHT block | CHT activ conf | HEK293 MP dye
COC(=O)/C(=N/Nc1ccc(C)cc1)N1CCCc2ccccc21 | -41.3 | 10.0 | 8.11* | i | i | i | -1.3 | i
CN(C)c1ccc(-c2nc3cnccn3c2Nc2ccc3c(c2)OCCO3)cc1 | 22.6 | 13.5 | 7.09* | i | i | i | 59.2* | -22.8*
COc1ccc(CCN(CC(=O)NC2CCCC2)C(=O)CCC(=O)Nc2cc(C)on2)cc1OC | -8.5 | 6.0 | i | i | i | i | x | x
CC(=O)N1CCc2c(sc(NC(=O)C3COc4ccccc4O3)c2C(N)=O)C1 (centres undefined) | 41.8 | 5.1 | i | i | i | i | x | x
O=C(NCc1ccccn1)Nc1cccc(Cl)c1Cl | 32.2 | -11.7 | i | i | i | i | x | x
O=[N+]([O-])c1ccc(Cc2ccc([N+](=O)[O-])cc2)cc1 | x | x | x | i | x | x | x | x
Cc1nc2ccc(NS(=O)(=O)c3ccc(F)cc3)cc2s1 | -9.8 | 2.0 | i | i | i | i | x | x
CCOc1ccc(N/N=C(/C#N)C(N)=O)cc1 | -15.0 | 1.3 | i | i | i | i | x | x
O=C(Oc1ccc(=O)n(-c2ccccc2)n1)c1ccc(Cl)cc1 | 24.4 | 16.8 | i | i | i | i | x | x
Cc1ccc2ccc3cccnc3c2n1 | x | 5.9 | 6.88* | i | i | i | 55.4* | -73*
O=[N+]([O-])c1ccc(C[n+]2cccc3c4ccccc4ccc32)cc1 | -0.4 | -9.7 | 9.98* | i | i | i | 74.8* | -75.1*
Cn1c(=O)c2c(nc(N3CCOCC3)n2CCCNC2=NCCCCC2)n(C)c1=O | 16.2 | -2.5 | 8.44* | i | i | i | 60.5* | -63.1*
Cc1cc(NC(=O)CSCC(=O)Nc2nc3c(C)cccc3s2)no1 | x | 2.9 | i | i | i | i | x | x
CCOc1cc(N2CCOCC2)c(OCC)cc1NC(=O)COC(=O)c1cc2ccccc2cc1O | -9.8 | -2.6 | 7.47* | i | i | i | 16.6* | i
COc1ccc(-c2csc3nc(C)nc(N4CCC(C)CC4)c23)cc1OC | -7.5 | -2.3 | i | i | i | i | 46.7* | i
O=C(CSc1c2c(nc3ccccc13)CCCC2)NCc1ccco1 | -1.1 | 2.5 | i | i | i | i | x | x
N#CC1(Cc2ccc([N+](=O)[O-])cc2)c2ccccc2C=CN1C(=O)c1ccccc1 (centres undefined) | 13.9 | 1.8 | i | i | i | i | 27.4* | i
CCOc1ccc(NC2=C(OC)C(=O)c3ccccc3C2=O)cc1 | -2.2 | 4.3 | i | i | i | i | 13.6* | -66.6*
COC1=C(Nc2ccc(O)cc2)C(=O)c2ccccc2C1=O | -9.3 | 9.6 | i | i | i | i | 29.0* | -78.1*
O=C(CC1C(=O)NCCN1Cc1ccccc1C(F)(F)F)NC1CCCCC1 (centres undefined) | 43.9 | -1.5 | i | i | i | i | x | x
COc1ccc(C(=O)n2ncc(C#N)c2N)cc1 | -14.0 | x | x | i | x | x | x | x
CC(C)(C)OC(=O)N[C@H](C(=O)OC(C)(C)C)c1ccccc1 | x | 9.0 | x | i | x | x | x | x
COc1ccc(CNC(=O)C(c2cccs2)N(Cc2ccco2)C(=O)Cc2cccs2)cc1 (centres undefined) | 1.5 | -1.9 | 6.6* | i | i | i | 25.9* | i
O=C(CSc1nnc(-c2cccnc2)n1Cc1ccco1)c1ccc(Br)cc1 | 25.8 | 13.9 | i | i | i | i | x | x
CCCCC1CCC(C(=O)NC2CCS(=O)(=O)C2)CC1 (centres undefined) | -8.1 | -5.7 | i | i | i | i | 10.2* | i
Cc1cccc(C)c1NC(=O)N1CCCCCCC1 | -8.2 | -4.2 | i | i | i | i | x | x
